High-throughput results deposited in PubChem BioAssay by National Center for Advancing Translational Sciences (NCATS).
Shown are actives, neighbours in structure and some others; about 19% of the full set was active somewhere.
HT1080 IDH1KD tx = kills HT-1080 cells with IDH1 knockdown | HT-1080 IDH1 knockdown viability, ATP luminescence, 48 h | Potency, µM (top dose mostly 46.1 µM), hits mostly cytotoxic | 360,000 compounds, 2% hits | AID 686971
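After a 2 h attachment period, IDH1KD HT-1080 cells took pin-transferred compound for 48 h at 37 °C; ATP-based luminescence after 10 min room-temperature reagent incubation reported viability.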
IL-1B inflam inh = inhibitors of inflammasome signaling (IL-1 beta secretion). THP-1 LPS/ATP IL-1B secretion, AlphaLISA, 16 h; hits give low values. activity change, % at 57.5 µM. 360,000 compounds, 4.7% hits. AID 743279; in the data active = activity change below about -50%; inconclusive = mostly about -30% to -49%
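THP-1 cells pretreated 1 hr with compounds (up to 57.5 uM final), then stimulated with LPS (250 ng/mL final) plus ATP (1.25 mM final); secreted IL-1B measured by AlphaLISA after 16 hr, decreased signal indicating inhibition.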
ELG1 DNA repair = blocks ELG1-dependent DNA repair in HEK293T cells; 330,000 compounds, 2.3% hits; HEK293T ELG1-luciferase reporter, luminescence, 16 h; DNA damage induced by 5-fluorouridine; Potency, µM (top dose mostly 46.1 µM), most hits filed as inhibitors; note: nearly all actives have a fitted effect of over 55% in size
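Quantitative HTS, concentration-response format. 2,000 cells/well co-treated with 5-fluorouridine and compound, 16 hr in 5% CO2 at 37 °C; ONE-Glo luminescence read after 30 min.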
DT40 TDP1 CPT = growth inhibition of DT40 Tdp1-/-;hTDP1 cells with camptothecin (screen for TDP1 inhibitors); chicken DT40 Tdp1-/-;hTDP1 cells + 20 nM CPT, ATP luminescence, 48 h; Potency, µM (series often up to 46.2 µM), usual class: inhibitors; 420,000 compounds, 12% hits; note: nearly all actives have a fitted effect of over 55% in size
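Chicken DT40 Tdp1-/- cells stably complemented with human TDP1 were seeded at 400 cells/well in medium containing 20 nM camptothecin, exposed to pin-transferred compounds, and grown at 37 °C for at least 48 hr. Viability was read as ATP luminescence.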
HT1080-NT tox = kills 2HG-producing HT-1080-NT fibrosarcoma cells. HT-1080-NT fibrosarcoma viability, CellTiter-Glo ATP luminescence, 48 h. Potency, µM (highest dose often 46.1 µM), actives largely listed as cytotoxic. 360,000 compounds, 1.6% hits;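 note: NT is the 2HG producing partner of a matched IDH1 knockdown line; nearly all actives have a fitted effect of over 55% in size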
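HT-1080-NT; 750 cells/well; 5% FBS RPMI; 48 h compound, 37 degrees C; CellTiter-Glo luminescence; curve fitting and curve-class assignment.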
DT40 TDP1 no CPT = qHTS for Inhibitors of human tyrosyl-DNA phosphodiesterase 1 (TDP1): qHTS in cells in absence of CPT; Potency, µM (series often up to 46.2 µM), most hits filed as inhibitors; DT40 Tdp1-/- hTDP1 cells, no CPT, ATP luminescence, 48 h; 420,000 compounds, 15% hits; note: nearly all actives have a fitted effect of over 55% in size
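No-CPT arm: Tdp1-/-;hTDP1 DT40 cells (400/well) plus compounds, incubated ≥48 hr at 37 °C. Readout CellTiter-Glo luminescence.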
Large screens that a line does not name were inactive; ! = a repeat was not active. Unless noted, calls come from the whole dose curve; as a rule, active = well fitted curve in the direction sought with a large enough effect; inconclusive = small, poorly fitted or top-dose-only effect, or another doubt; inactive = no such curve, though single readings can be large; an effect the other way counts as inactive or inconclusive.

C=CCN1C(=O)NC(c2ccc(OC)cc2)(C(F)(F)F)S/C1=C(\C#N)c1nnc(N2CCOCC2)n1-c1ccccc1 (stereo unspecified)	IL-1B inflam inh -52, HT1080-NT tox inconclusive
CC(C)C(=O)NC(C)C(c1cccs1)N1CCN(c2ccccc2)CC1 (stereo unspecified)	DT40 TDP1 CPT inconclusive, DT40 TDP1 no CPT 21µM
Cn1cccc1C(C#N)(CC#N)c1cccc(F)c1C#N (stereo unspecified)	none
O=C(NNC(=O)c1csc(N2CCOCC2)n1)c1ccc(Cl)nc1	none
COc1ccc(S(=O)(=O)N2CCCOC2CNC(=O)C(=O)NCCc2ccco2)cc1 (stereo unspecified)	none
COc1cc(/C=C2\SC(N)=NC2=O)ccc1O	HT1080 IDH1KD tx 18µM, IL-1B inflam inh -83, ELG1 DNA repair 10µM, DT40 TDP1 CPT 12µM, HT1080-NT tox inconclusive, DT40 TDP1 no CPT 4.6µM
CSc1ncccc1C(=O)N1CCCC(N2CCN(c3ccccc3C)CC2)C1 (stereo unspecified)	DT40 TDP1 CPT 16µM, DT40 TDP1 no CPT 9.2µM (no result: ELG1 DNA repair)
CCc1cccc(CC)c1NC(=S)/C(=C(\[O-])c1ccc(Cl)s1)[n+]1ccccc1	DT40 TDP1 CPT 2.3µM, DT40 TDP1 no CPT 1.8µM
Cc1ccn2c(Nc3c(C)cccc3C)c(-c3ccsc3)nc2c1	DT40 TDP1 CPT 20.6µM, DT40 TDP1 no CPT 23.1µM (no result: HT1080 IDH1KD tx, IL-1B inflam inh, ELG1 DNA repair, HT1080-NT tox)
CC(=O)c1ccc(OCC(=O)Nc2cccc(S(=O)(=O)N3CCCC3)c2)cc1	DT40 TDP1 CPT 8.2µM, HT1080-NT tox 16µM, DT40 TDP1 no CPT 9.2µM
Cc1ccc(C)c(NC(=O)c2ccc(CN3CC(=O)N4CCCCC4C3=O)cc2)c1 (stereo unspecified)	DT40 TDP1 CPT 16µM, DT40 TDP1 no CPT 16µM (no result: HT1080 IDH1KD tx, IL-1B inflam inh, ELG1 DNA repair, HT1080-NT tox)
C=CCOc1ccc(/C=C/C(=O)OCC(=O)NCc2ccco2)cc1	ELG1 DNA repair inconclusive, DT40 TDP1 no CPT inconclusive
Cc1ccc(-c2cn3cccc(C)c3n2)cc1NS(=O)(=O)c1ccccc1	DT40 TDP1 CPT 25.9µM, DT40 TDP1 no CPT 16.4µM (no result: HT1080 IDH1KD tx, IL-1B inflam inh, ELG1 DNA repair, HT1080-NT tox)
O=c1[nH]c(NC2CCN(S(=O)(=O)c3ccccc3C(F)(F)F)CC2)nc2c1CCCC2	ELG1 DNA repair inconclusive, DT40 TDP1 CPT 6.5µM, DT40 TDP1 no CPT 7.3µM
COc1ccc(S(=O)(=O)N2CCOCC2)cc1NC(=O)c1ccc(=O)[nH]c1	none
COC(=O)c1c(N2C(=O)Nc3ccccc3N2O)sc(C)c1C	none
Cc1c(C(=O)OCC(=O)NCc2ccco2)cccc1[N+](=O)[O-]	none
C[C@H](NC(=O)c1nc[nH]c1C(=O)NCc1ccc(CNC(=O)OC(C)(C)C)cc1)C(=O)OCc1ccccc1	DT40 TDP1 CPT 21µM, DT40 TDP1 no CPT 16µM
COc1ccccc1-c1cc(C(=O)NC2CCCC2)no1	ELG1 DNA repair inconclusive, DT40 TDP1 no CPT inconclusive
CN(c1nccc(=O)[nH]1)C1CCN(c2nc3ccccc3n2Cc2ccc(F)cc2)CC1	DT40 TDP1 no CPT inconclusive (no result: HT1080 IDH1KD tx, IL-1B inflam inh, ELG1 DNA repair, HT1080-NT tox)
CCN1CCc2c(sc(-n3cccc3)c2C(C)NC(=O)Nc2cc(Cl)c(OC)cc2OC)C1 (stereo unspecified)	DT40 TDP1 CPT 18µM, DT40 TDP1 no CPT 18µM (no result: HT1080 IDH1KD tx, IL-1B inflam inh, ELG1 DNA repair, HT1080-NT tox)
Clc1ccc(SCCCN2CCCCC2)cc1	DT40 TDP1 no CPT inconclusive
O=C(COC(=O)c1ccc(Cl)c([N+](=O)[O-])c1)NC1CCCC1	none
O=C(c1ccco1)N1CCN(c2nc(C3CC3)nc3c2nnn3Cc2ccccc2Cl)CC1	IL-1B inflam inh -77, ELG1 DNA repair inconclusive, DT40 TDP1 CPT inconclusive, DT40 TDP1 no CPT inconclusive
C#C[C@]1(OC(C)=O)CC[C@H]2[C@@H]3CCC4=C[C@@H](OC(C)=O)CC[C@@H]4[C@H]3CC[C@@]21C	DT40 TDP1 CPT inconclusive, DT40 TDP1 no CPT 15µM! (no result: HT1080 IDH1KD tx, IL-1B inflam inh, ELG1 DNA repair, HT1080-NT tox)
